Experimental data published in PubChem BioAssay (Tox21).
Inconclusive results are not listed. The source made the active and inactive calls. Calls come from the whole dose curve; as a rule, active = well fitted curve in the direction sought with a large enough effect in the repeat runs; inconclusive = weak or mixed curves; inactive = no such curve, though single readings can be large; an effect the other way counts as inactive or inconclusive.

How the values were obtained:
[1] = qHTS RealTime-Glo MT Cell Viability Assay in HepG2 cells - 40 hour (AID 1224870); note: nearly all actives have a fitted effect of over 50% in size
In short: (§1)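 HepG2 cells mixed with RealTime-Glo MT reagents (NanoLuc plus cell-permeant prosubstrate) were seeded at 600 cells/well, incubated 5 h at 37 C/5% CO2, then pinned with compounds in DMSO; nonlytic luminescence tracked viability during 40 h treatment.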

[2] = A CellTox Green Cytotoxicity Assay to monitor cytotoxicity in HEK293 cells - 40 hour (AID 1224871); note: nearly all actives have a fitted effect of over 45% in size
In short: (§2)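 Fluorescence from a DNA-binding dye excluded by viable cells was measured repeatedly in the same HEK293 wells (600 cells/well) during continuous compound exposure at 37 C. Each assay gives one read point: 0, 8, 16, 24, 32 or 40 h.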

[3] = qHTS RealTime-Glo MT Cell Viability Assay in HEK293 cells - 16 hour (AID 1224872); note: top concentration of the series differs between compounds; nearly all actives have a fitted effect of over 50% in size
In short: (§3)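 Reads taken at 0, 8, 16, 24, 32 and 40 h from the same wells. HEK293 cells (600/well) carried RealTime-Glo reagents from seeding, with compound added after a 5 h settle at 37 C.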

[4] = qHTS RealTime-Glo MT Cell Viability Assay in HepG2 cells - 8 hour (AID 1224873); note: nearly all actives have a fitted effect of over 55% in size
In short: as §1

[5] = qHTS RealTime-Glo MT Cell Viability Assay in HEK293 cells - 40 hour (AID 1224874); conditions: RealTime-Glo luminescence; max response: hits give low values; note: nearly all actives have a fitted effect of over 50% in size
In short: (§4)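 Luminescence, which tracks viable cell number through reduction of the prosubstrate to a NanoLuc substrate, was read over continuous 37 C culture. Cells (600/well) were premixed with reagent and rested 5 h before 23 nL of compound in DMSO was pinned.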

[6] = A CellTox Green Cytotoxicity Assay to monitor cytotoxicity in HEK293 cells - 24 hour (AID 1224875); note: series mostly up to about 77 µM; nearly all actives have a fitted effect of over 45% in size
In short: as §2

[7] = A CellTox Green Cytotoxicity Assay to monitor cytotoxicity in HepG2 cells - 16 hour (AID 1224876); note: nearly all actives have a fitted effect of over 45% in size
In short: (§5)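 Real-time cytotoxicity: fluorescence of a cell-impermeant cyanine dye binding DNA of dead HepG2 cells, measured repeatedly (0–40 h) during compound exposure at 37 C. Cells seeded 600/well with reagent, dosed after 5 h.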

[8] = qHTS RealTime-Glo MT Cell Viability Assay in HepG2 cells - 32 hour (AID 1224877); note: nearly all actives have a fitted effect of over 55% in size
In short: (§6)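 HepG2 suspension premixed with RealTime-Glo reagents is plated at 600 cells per well and left 5 h at 37 C/5% CO2. Compounds in DMSO then go in, and bioluminescence reflecting viable cell number is recorded over 40 h.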

[9] = A CellTox Green Cytotoxicity Assay to monitor cytotoxicity in HepG2 cells - 24 hour (AID 1224878); note: nearly all actives have a fitted effect of over 45% in size
In short: as §5

[10] = A CellTox Green Cytotoxicity Assay to monitor cytotoxicity in HepG2 cells - 40 hour (AID 1224879); note: nearly all actives have a fitted effect of over 40% in size
In short: as §5

[11] = qHTS RealTime-Glo MT Cell Viability Assay in HEK293 cells - 0 hour (AID 1224880)
In short: as §4

[12] = A CellTox Green Cytotoxicity Assay to monitor cytotoxicity in HEK293 cells - 32 hour (AID 1224881); note: nearly all actives have a fitted effect of over 40% in size
In short: as §2

[13] = A CellTox Green Cytotoxicity Assay to monitor cytotoxicity in HepG2 cells - 0 hour (AID 1224882); note: nearly all actives have a fitted effect of over 35% in size
In short: as §5

[14] = A CellTox Green Cytotoxicity Assay to monitor cytotoxicity in HepG2 cells - 32 hour (AID 1224883); note: nearly all actives have a fitted effect of over 50% in size
In short: as §5

[15] = A CellTox Green Cytotoxicity Assay to monitor cytotoxicity in HEK293 cells - 8 hour (AID 1224884); note: nearly all actives have a fitted effect of over 35% in size
In short: as §2

[16] = qHTS RealTime-Glo MT Cell Viability Assay in HepG2 cells - 16 hour (AID 1224885); note: nearly all actives have a fitted effect of over 50% in size
In short: as §6

[17] = qHTS RealTime-Glo MT Cell Viability Assay in HEK293 cells - 8 hour (AID 1224887)
In short: as §4

[18] = A CellTox Green Cytotoxicity Assay to monitor cytotoxicity in HEK293 cells - 16 hour (AID 1224888); note: nearly all actives have a fitted effect of over 35% in size
In short: as §2

[19] = qHTS RealTime-Glo MT Cell Viability Assay in HepG2 cells - 0 hour (AID 1224889); note: nearly all actives have a fitted effect of over 50% in size
In short: as §6

[20] = qHTS RealTime-Glo MT Cell Viability Assay in HEK293 cells - 24 hour (AID 1224886)
In short: as §3
% is set by controls: 0 for no effect and ±100 for the full control effect.

CCCOC(=O)c1cncn1C(C)c1ccccc1 (centres undefined)
inactive: Potency [1] | Potency [2] | Potency [3] | outcome [4] | max response [5] -0.62% | Potency [6] | Potency [7] | Potency [8] | Potency [9] | Potency [10] | outcome [11] | Potency [12] | outcome [13] | Potency [14] | Potency [15] | Potency [16] | Potency [17] | Potency [18] | outcome [19]

CC(C)(C1CCC(O)CC1)C1CCC(O)CC1 (centres undefined)
inactive: Potency [1] | Potency [2] | Potency [3] | outcome [4] | max response [5] -18.7% | Potency [6] | Potency [7] | Potency [8] | Potency [9] | Potency [10] | outcome [11] | Potency [12] | outcome [13] | Potency [14] | Potency [15] | Potency [16] | Potency [20] | Potency [17] | Potency [18] | outcome [19]

CCN(CC)CCOC(=O)C(O)(c1ccccc1)c1ccccc1
inactive: Potency [1] | Potency [2] | Potency [3] | outcome [4] | max response [5] -0.657% | Potency [6] | Potency [7] | Potency [8] | Potency [9] | Potency [10] | outcome [11] | Potency [12] | outcome [13] | Potency [14] | Potency [15] | Potency [16] | Potency [17] | Potency [18] | outcome [19]

CCCCS(=O)(=O)Cl
inactive: Potency [1] | Potency [2] | Potency [3] | outcome [4] | max response [5] 6.29% | Potency [6] | Potency [7] | Potency [8] | Potency [9] | Potency [10] | outcome [11] | Potency [12] | outcome [13] | Potency [14] | Potency [15] | Potency [16] | Potency [17] | Potency [18] | outcome [19]

COc1cccc([C@@]2(O)CCCC[C@@H]2CN(C)C)c1
inactive: Potency [1] | Potency [2] | Potency [3] | outcome [4] | max response [5] 0.459% | Potency [6] | Potency [7] | Potency [8] | Potency [9] | Potency [10] | outcome [11] | Potency [12] | outcome [13] | Potency [14] | Potency [15] | Potency [16] | Potency [17] | Potency [18] | outcome [19]

CCC1(c2ccccc2)CCC(=O)NC1=O (centres undefined)
inactive: Potency [1] | Potency [2] | Potency [3] | outcome [4] | max response [5] -2.24% | Potency [6] | Potency [7] | Potency [8] | Potency [9] | Potency [10] | outcome [11] | Potency [12] | outcome [13] | Potency [14] | Potency [15] | Potency [16] | Potency [20] | Potency [17] | Potency [18] | outcome [19]

Cc1cc(OC(=O)N(C)C)nn1C(=O)N(C)C
inactive: Potency [1] | Potency [2] | Potency [3] | outcome [4] | max response [5] 2% | Potency [6] | Potency [7] | Potency [8] | Potency [9] | Potency [10] | outcome [11] | Potency [12] | outcome [13] | Potency [14] | Potency [15] | Potency [16] | Potency [20] | Potency [17] | Potency [18] | outcome [19]

CCCC(C)(COC(N)=O)COC(N)=O
inactive: Potency [1] | Potency [2] | Potency [3] | outcome [4] | max response [5] 2.95% | Potency [6] | Potency [7] | Potency [8] | Potency [9] | Potency [10] | outcome [11] | Potency [12] | outcome [13] | Potency [14] | Potency [15] | Potency [16] | Potency [20] | Potency [17] | Potency [18] | outcome [19]

CCOC(=O)c1ncn2c1CN(C)C(=O)c1c(I)cccc1-2
inactive: Potency [1] | Potency [2] | Potency [3] | outcome [4] | max response [5] 1.2% | Potency [6] | Potency [7] | Potency [8] | Potency [9] | Potency [10] | outcome [11] | Potency [12] | outcome [13] | Potency [14] | Potency [15] | Potency [16] | Potency [20] | Potency [17] | Potency [18] | outcome [19]

C1CN2CCC1CC2
inactive: Potency [1] | Potency [2] | Potency [3] | outcome [4] | max response [5] 0.665% | Potency [6] | Potency [7] | Potency [8] | Potency [9] | Potency [10] | outcome [11] | Potency [12] | outcome [13] | Potency [15] | Potency [16] | Potency [20] | Potency [17] | Potency [18] | outcome [19]

ClCC1CO1 (centres undefined)
inactive: Potency [1] | Potency [2] | Potency [3] | outcome [4] | max response [5] -2.45% | Potency [6] | Potency [7] | Potency [8] | Potency [9] | Potency [10] | outcome [11] | Potency [14] | Potency [15] | Potency [16] | Potency [20] | Potency [17] | Potency [18] | outcome [19]

CN1C(=O)COc2c(C(=O)NC3CN4CCC3CC4)cc(Cl)cc21 (centres undefined)
inactive: Potency [1] | Potency [2] | Potency [3] | outcome [4] | max response [5] 3.5% | Potency [6] | Potency [7] | Potency [8] | Potency [9] | Potency [10] | outcome [11] | Potency [12] | outcome [13] | Potency [15] | Potency [16] | Potency [20] | Potency [17] | Potency [18] | outcome [19]

NC1(c2ccccc2)CCCCC1
inactive: Potency [1] | Potency [2] | Potency [3] | outcome [4] | max response [5] -3.55% | Potency [6] | Potency [7] | Potency [8] | Potency [9] | Potency [10] | outcome [11] | Potency [12] | Potency [15] | Potency [16] | Potency [20] | Potency [17] | Potency [18] | outcome [19]

Clc1nc(Cl)nc(Nc2ccccc2Cl)n1
inactive: Potency [1] | Potency [2] | Potency [3] | outcome [4] | max response [5] 11.5% | Potency [6] | Potency [7] | Potency [8] | Potency [9] | Potency [10] | outcome [11] | Potency [12] | Potency [14] | Potency [15] | Potency [16] | Potency [20] | Potency [17] | Potency [18] | outcome [19]
